Laboratory results published in PubChem BioAssay (NCATS).
Inconclusive results are not listed. Calls of active or inactive are those of the source. Unless noted, the call rests on the fitted dose curve.

How the values were obtained:
[1] = qHTS for Inhibitors of the Functional Ribonucleoprotein Complex (vRNP) of Lassa (LASV) Arenavirus: LASV Primary Screen - GLuc reporter signal (AID 1347082; calls by dose curve; tested in HEK293 reporter line; further: nearly all actives have a fitted effect of over 60% in size)
[2] = qHTS for Inhibitors of the Functional Ribonucleoprotein Complex (vRNP) of Lassa (LASV) Arenavirus: Viability assay - alamar blue signal for LASV Primary Screen (AID 1347083; calls by dose curve; tested in HEK293 reporter line; further: nearly all actives have a fitted effect of over 80% in size)
[3] = qHTS for Inhibitors of the Functional Ribonucleoprotein Complex (vRNP) of Lymphocytic Choriomeningitis Arenaviruses (LCMV): Viability assay - alamar blue signal for LCMV Primary Screen (AID 1347085; calls by dose curve; tested in HEK293 reporter line; further: nearly all actives have a fitted effect of over 80% in size)
[4] = biological target: Nucleoprotein (Lymphocytic choriomeningitis virus (strain Armstrong)) (UniProt P09992); assay: qHTS for Inhibitors of the Functional Ribonucleoprotein Complex (vRNP) of Lymphocytic Choriomeningitis Arenaviruses (LCMV): LCMV Primary Screen - GLuc reporter signal (AID 1347086); further: nearly all actives have a fitted effect of over 70% in size

Measured: Potency
Potency means the concentration at half of the fitted maximal effect.

Chain of Nucleoprotein (Lymphocytic choriomeningitis virus (strain Armstrong)) (P09992 whole entry, looked up): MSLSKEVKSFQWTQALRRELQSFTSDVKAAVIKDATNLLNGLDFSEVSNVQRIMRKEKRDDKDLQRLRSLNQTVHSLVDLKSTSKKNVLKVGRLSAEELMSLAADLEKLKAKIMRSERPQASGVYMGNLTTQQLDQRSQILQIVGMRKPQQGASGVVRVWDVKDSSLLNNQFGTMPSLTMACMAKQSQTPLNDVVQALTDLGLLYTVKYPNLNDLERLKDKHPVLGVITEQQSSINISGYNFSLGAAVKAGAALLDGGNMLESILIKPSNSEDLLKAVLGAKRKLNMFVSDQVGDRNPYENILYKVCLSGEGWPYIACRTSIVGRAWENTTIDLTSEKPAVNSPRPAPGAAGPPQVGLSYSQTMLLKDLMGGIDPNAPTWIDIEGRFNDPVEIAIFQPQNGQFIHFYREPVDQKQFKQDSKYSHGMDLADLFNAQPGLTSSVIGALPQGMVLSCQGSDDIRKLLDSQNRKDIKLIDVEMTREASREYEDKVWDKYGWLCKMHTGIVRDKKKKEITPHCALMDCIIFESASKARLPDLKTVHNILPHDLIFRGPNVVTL

C=C1C[C@]23CC[C@H]4C(CO)(CO)C[C@@H](O)C[C@@]4(C)[C@@H]2CC[C@H]1C3
inactive: all assays above

C[C@H]1[C@H](C)CC[C@]2(C(=O)O)CC[C@]3(C)C(=CC[C@@H]4[C@@]5(C)C[C@@H](O)[C@H](O)C(C)(C)[C@@H]5CC[C@]43C)[C@H]12
inactive: all assays above

CC1(C)C[C@@H](O)[C@]2(C)CC[C@]3(C)C(=CCC4[C@@]5(C)CC[C@H](O)[C@](C)(CO)C5CC[C@]43C)[C@@H]2C1 (stereo not given in full)
inactive: all assays above

C=C[C@@H](C1=CC(=O)C(OC)=C(OC)C1=O)c1ccccc1
inactive: all assays above

C=C(CC[C@@H](O)C(C)(C)O)[C@H]1CC[C@]2(C)[C@@H]1CCC1[C@@]3(C)CC[C@H](O)C(C)(C)C3CC[C@]12C (stereo not given in full)
inactive: all assays above

O=CCCc1ccccc1
inactive: all assays above

CC/C=C/CCO
inactive: all assays above

CC1=C[C@H]2[C@]3(O)C(C=C(CO)C[C@]2(O)C1=O)[C@@H]1C(C)(C)[C@]1(O)[C@H](O)[C@H]3C (stereo not given in full)
inactive: all assays above

CCc1ccc(O)c(OC)c1
inactive: all assays above

CC[C@@H]1C=C(C)C[C@H](C)C[C@H](OC)[C@H]2O[C@@](O)(C(=O)C(=O)N3CCCC[C@@H]3C(=O)O[C@H](C(C)=C[C@@H]3CC[C@H](Cl)[C@H](OC)C3)[C@H](C)[C@@H](O)CC1=O)[C@H](C)C[C@H]2OC
inactive: all assays above

Cc1ccc(-c2ccccc2)cc1
inactive: all assays above

c1ccc(CN(Cc2ccccc2)Cc2ccccc2)cc1
inactive: all assays above

O=c1ccc2ccc(O[C@@H]3O[C@H](CO)[C@@H](O)[C@H](O)[C@H]3O)c(O)c2o1
inactive: all assays above

COc1c2ccoc2nc2c(OC)c(OCC(OC(C)=O)C(C)(C)O)ccc12 (stereo not given)
inactive: all assays above

COc1cc(C)c(C(=O)Oc2cc(C)c(C(=O)O)c(O)c2C)c(O)c1C
inactive: all assays above

CC1=CC(=O)OC2CC3OC4C[C@@H](C)C5OC6CC7O[C@]8(C)C/C=C\C9OC%10CC%11OC(CC(C)CO)CC(O)[C@]%11(C)OC%10CC9OC8C[C@]7(C)O[C@]6(C)CCC5OC4C[C@]3(C)OC12 (stereo not given in full)
inactive: all assays above

c1ccc(-c2ccc3ccccc3n2)cc1
inactive: all assays above

O=C1c2c(O)cc(O)cc2O[C@H](c2ccc(O)c(O)c2)[C@@H]1O
inactive: all assays above

COc1cc2c(c(OC)c1OC)-c1c(cc3c(c1O)OCO3)C[C@@H](C)[C@@H](C)C2
inactive: all assays above

CCCCCCCCOC(C)=O
inactive: all assays above

CCn1c(-c2nonc2N)nc2cncc(CNC3CCNCC3)c21
active: [1] 24.3 µM | [2] 17.2 µM | [3] 24.3 µM | [4] 38.5 µM

C/C=C1/CN2C3CC1C(CO)(C(=O)OC)C2Cc1c3n(C)c2ccccc12 (stereo not given)
inactive: all assays above

CC1=CCC(=C(C)C)CC1
inactive: all assays above

C/C=C(\C)C(=O)O[C@H]1C[C@@]2(C)CCC(C(C)C)C2(O)CC[C@@]1(C)O (stereo not given in full)
inactive: all assays above

CC(C)OC(=O)c1ccccc1
inactive: all assays above

CC(O)CC(=O)O (stereo not given)
inactive: all assays above

Cc1cc(O)cc(O[C@H]2OC(CO)[C@H](O)[C@@H](O)[C@H]2O)c1 (stereo not given in full)
inactive: all assays above

COc1ccc(C(=O)OCCc2ccc(O)cc2)cc1
inactive: all assays above

CSC(=S)NCc1c[nH]c2ccccc12
inactive: all assays above

C[C@@H]1[C@H]2[C@@H](O[C@@H]3O[C@H](CO)[C@@H](O)[C@H](O)[C@H]3O)OC=C(C(=O)O)[C@H]2C[C@@H]1O
inactive: all assays above

CC(C)=CCc1c(-c2ccc(O)cc2O)oc2cc3c(c(O)c2c1=O)C=CC(C)(C)O3
inactive: all assays above

OCCNC1CCCc2c1[nH]c1ccc(-c3ccccc3)cc21 (stereo not given)
inactive: all assays above

O=c1cc(CCc2ccccc2)oc2cccc(O)c12
inactive: all assays above

COC(=O)C1=COC(O[C@H]2OC(CO)[C@H](O)C(O)C2O)[C@H]2C1C(=O)C[C@@H]2C (stereo not given in full)
inactive: all assays above

COC(=O)/C=C/c1ccccc1
inactive: all assays above

COc1ccc(-c2coc3cc(O)ccc3c2=O)cc1OC
inactive: all assays above

COC(=O)C1=CO[C@@H](OC2OC(CO)C(O)C(O)C2O)[C@@H]2C(CO)=CC[C@H]12 (stereo not given in full)
inactive: all assays above

O=c1c(-c2ccc(O)cc2)coc2cc(OC3O[C@H](CO)[C@H](O)[C@H](O)[C@H]3O)cc(O)c12 (stereo not given in full)
active: [1] 19.3 µM | [2] 17.2 µM | [3] 21.7 µM | [4] 19.3 µM

Fc1ccc(C(c2ccc(F)cc2)N2CCN(CC=Cc3ccccc3)CC2)cc1
inactive: all assays above

COc1ccc(-c2coc3cc(OC)cc(O)c3c2=O)cc1
inactive: all assays above

CC(C)CCCC(C)CCO (stereo not given)
inactive: all assays above

COc1ccc2c(=O)c(-c3ccccc3)c(C)oc2c1
inactive: all assays above

CC/C=C\CCOC(=O)C(C)C
inactive: all assays above

CC1(C)C(CO)=CC(=O)C2=C1SCC(=O)N2
inactive: all assays above

COc1c(Br)cc(Br)cc1C(=O)O
inactive: all assays above

CC(C)(C)c1ccccc1
inactive: all assays above

COC(=O)C1=CO[C@@H](C)[C@@H]2CN3CC[C@@]4(C(=O)Nc5ccccc54)[C@@H]3C[C@H]12
inactive: all assays above

C[C@@H]1CC2OC(=O)[C@@]3(C)C(=O)CC[C@@](C)(C23)[C@@]1(O)CCc1ccoc1 (stereo not given in full)
inactive: all assays above

CN1CCCC1
inactive: all assays above

CCC/C=C/C/C=C/C=C/C=N/NN=O
inactive: all assays above

CCCCCCOC(=O)CCC
inactive: all assays above

CCCCCCCCC1OC1CCCCCCCC(=O)O (stereo not given)
inactive: all assays above

O=C(CO)c1c[nH]c2ccccc12
inactive: all assays above

COc1ccc(CNC(=S)NCc2ccc(OC)cc2)cc1
inactive: all assays above

CC(C)CC(=O)OC(C)(C)[C@@H]1Cc2c(ccc3ccc(=O)oc23)O1
inactive: all assays above

O=C(OCC1OC(Oc2ccc(O)cc2)C(O)C(O)C1O)c1ccccc1 (stereo not given)
inactive: all assays above

CC(=O)O[C@H]1C[C@@H]2CC[C@H]3[C@H]4C[C@H]([N+]5(C)CCCCC5)[C@@H](OC(C)=O)[C@@]4(C)CC[C@@H]3[C@@]2(C)C[C@H]1N1CCCCC1
inactive: all assays above

Cc1[nH]c(C=C2C(=O)Nc3ccccc32)c(C)c1CCC(=O)O
inactive: [1]
active: [2] 10.9 µM | [3] 21.7 µM | [4] 34.3 µM

COc1c(C)c2c(c(O)c1CC=C(C)CCC(=O)OCCN1CCOCC1)C(=O)OC2
active: [1] 6.11 µM | [2] 6.85 µM | [3] 12.2 µM | [4] 6.11 µM

CNCC(=O)O
inactive: all assays above
